SMILES strings stand for the structures. In all, about 140,000 compounds went through this assay and about 240 (0.17%) were called active. Entries that show only a call come without a potency. Another 9% or so got no clear call; they are omitted. The call rests on the fitted dose curve; in most records, active means well fitted inhibition curve with a large enough effect; inconclusive means small, poorly fitted or top-dose-only effect; inactive means no such curve, though single readings can be large or run the other way. The sample as a whole holds a higher share of actives than the screen did.

The results in this text go back to PubChem BioAssay AID1671194 (National Center for Advancing Translational Sciences (NCATS), 2021).
Potency means the concentration at half of the fitted maximal effect.

The assay can be described thus: Primary qHTS assay for inhibitors of alpha-synuclein gene (SNCA) expression. Further: nearly all actives have a fitted effect of over 45% in size. To be noted: HEK-293 SNCA-luciferase knock-in, luminescence, 24 h; series mostly up to 57.2 µM. From the text: Assay Submitter (PI): Daniel R. Scoles Ph.D.
Department of Neurology, University of Utah, Salt Lake City, Utah
Accumulation of alpha-synuclein is a main underlying pathological feature of Parkinson's disease (PD) and alpha-synucleinopathies, for which lowering expression of the alpha-synuclein gene (SNCA) is a potential therapeutic avenue. Using a cell-based luciferase reporter of SNCA expression we performed a quantitative high throughput screen (qHTS) of 155,885 compounds in dose response. The screening assay was generated using genome editing to insert the luciferase gene downstream and in frame of the SNCA gene in HEK-293 cells (1). A viability counterscreen using GF-AFC was used to eliminate cytotoxic and false positive compounds. After in silico analysis (clustering, removal of frequent hitter nuisance chemotypes), inhibitor compounds from the primary screen were selected for follow up and re-tested at 11-doses in the SNCA-luc cells (luciferase and GF-AFC confirmation), and in CMV-luc expressing cell line to flag general transcriptional repressors.
Described herein are the results of the primary screen for SNCA inhibitors; decrease in luciferase signal (inhibition of the SNCA gene expression) is the desired output for this assay.
1. Dansithong, W., Paul, S., Scoles, D. R., Pulst, S. M., and Huynh, D. P. (2015) Generation of SNCA Cell Models Using Zinc Finger Nuclease (ZFN) Technology for Efficient High-Throughput Drug Screening. PLoS ONE 10, e0136930.
SEQUENCE No. (e.g., 1, 2, 3, etc.); […] (e.g., Cells, Incubation, Reagent, etc.); VALUE; DESCRIPTION
1; Cells; 4 uL; Dispense 1500 HEK-293-SNCA-luc cells/well into Greiner 1536-well white / solid bottom tissue culture treated plate. The plate was covered with metal lids with gas-exchange holes.
2; Incubate; 24 hours; Incubate at 37C, 5% CO2, 95% RH.
3; Compounds; 23 nL; Compounds and controls were transferred via a Kalypsys Pin Tool (Wako USA) equipped with a 1536-slotted pin array. The plate was covered with metal lids with gas-exchange holes.
4; Incubate; 24 hours; Incubate at 37C, 5% CO2, 95% RH.
5; Dispense; 1 uL; Dispense Gly-Phe-7-amino-4-trifluoromethylcoumarin (GF-AFC, prepared at 125 uM in PBS) was added. The plate was covered with metal lids with gas-exchange holes.
6; Incubate; 30 min; Incubate at 37C, 5% CO2.
7; Detector; Fluorescence; Measure fluorescence with ViewLux microplate reader (PerkinElmer) equipped with 405/10 excitation and 540/25 emission filters.
8; Dispense; 3 uL; Dispense ONE-Glo ([…]) lucifase detection reagent was added to each well. Plates were covered with metal lids with gas-exchange holes.
9; Incubate; 15 min; Incubate at room temperature.
10; Detector; Luminescence; Measure luminescence with ViewLux microplate reader (PerkinElmer) equipped with clear filters.
NOTES (numbers refer to sequence above)
1; HEK-293-SNCA-luc were cultured and suspended in phenol-red free DMEM (4.5 g/L glucose, 25 mM HEPES, cat #21063 (Thermo)).
3; Compounds were added to the assay plate in an 11-point intra plate dose response, 1:3 titration in DMSO with a final concentration range of […]. Vehicle-only plates, with DMSO being pin-transferred to every well, were inserted at the beginning of screening runs to confirm expected assay performance. […]
10; Signals were analyzed, and dose-response curves were fit using the Hill equation. […]
For orientation: In qHTS, concentration-response curves come from the screen itself.
As for `CC[C@H]1C=CC=CC[C@@H](C)[C@H](O)[C@@](C)(O)C(=O)[C@@H](C)[C@H](O)[C@@H](C)C(=O)[C@@H](C)[C@H](O)[C@@H](C)C=CC(=O)O[C@@H]2[C@@H](C)[C@H](CC1)O[C@]1(CC[C@H](C)[C@H](C[C@@H](C)O)O1)[C@H]2C`, the Potency is 1710 nM (active).

As for `CN(Cc1ccccc1)C[C@H]1CN2CC[C@H]1C[C@@H]2CNC(=O)Nc1ccsc1`, the Potency entry was “inactive”.

As for `CC(=Cc1csc(C)n1)[C@@H]1C[C@H]2O[C@]2(C)CCC[C@H](C)[C@@H](O)[C@@H](C)C(=O)C(C)(C)[C@@H](O)CC(=O)O1`, the Potency entry is “inactive”.

Consider `CCOC(=O)[C@H]1CN(C(=O)NC2CCCC2)[C@]2(C)C(=O)Nc3ccccc3[C@H]12`, for which the Potency result is “inactive”.

Take `Cc1nc(-c2ccc(C(F)(F)F)cc2)cc([C@H]2CN3CC[C@H]2C[C@@H]3CNC(=O)C2CCC2)n1`: the Potency result is “inactive”.
